According to PubChem BioAssay (NCI):
Compounds without any hit were thinned out: in the full panel of roughly 83,000, 20% have a hit.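 Assay: single dose, 48 h. Readout: percent growth (0 = no net growth; negative = cell death). Active: <10.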 Values without a mark were called inactive. Calls of active or inactive are those of the source.

Assays:
Assay in all cases: NCI-60 one-dose screen, 48 h (100 = growth as untreated, 0 = no growth, -100 = all killed)
Conditions in all cases: 10 µM unless noted
NCI-H23 lung = test system: NCI-H23 lung
NCI-H226 lung = test system: NCI-H226 lung
NCI-H322M lung = test system: NCI-H322M lung
HOP-62 NSCLC = test system: HOP-62 NSCLC
NCI-H460 lung = test system: NCI-H460 lung
HOP-92 NSCLC = test system: HOP-92 NSCLC
NCI-H522 lung = test system: NCI-H522 lung
A549/ATCC NSCLC = test system: A549/ATCC NSCLC
786-0 renal = test system: 786-0 renal
COLO 205 colon = test system: COLO 205 colon

Structure (SMILES) | growth (NCI-H23 lung) | growth (NCI-H226 lung) | growth (NCI-H322M lung) | growth (HOP-62 NSCLC) | growth (NCI-H460 lung) | growth (HOP-92 NSCLC) | growth (NCI-H522 lung) | growth (A549/ATCC NSCLC) | growth (786-0 renal) | growth (COLO 205 colon)
C=C1C(=O)O[C@H]2[C@H]1CC/C(COC(=O)c1ccccc1)=C\CC[C@@]1(C)O[C@@H]21 | 45% | -37.2% (active) | 59.3% | 36.6% | 38% | -41.9% (active) | -77.7% (active) | 23.3% | -59.2% (active) | -64.7% (active)
CCn1cc(/C=C2\Oc3cc(OCC#N)ccc3C2=O)c2cc(OC)ccc21 | 41.6% | 86.4% | 49.3% | 36.6% | 8.51% (active) | 71.2% | 56.7% | 41.1% | 38.3% | 8.22% (active)
NS(=O)(=O)c1ccc(CCN2C(=O)/C(=C\c3ccc(Cl)cc3)C=C2c2ccc(Oc3ccccc3)cc2)cc1 | 84% | 72.7% | 79.2% | 95.9% | 69% | 84.7% | 56.1% | 51.8% | 91.1% | 80%
Cc1nc(N)nc(SCc2ccccc2)c1Br | 93.7% | 83.7% | 70.3% | 83.1% | 104% | 79.4% | 66.7% | 73.4% | 88.9% | 105%
COc1ccc(/C=C2\CS(=O)(=O)C/C(=C\c3ccc(OC)cc3)C2=O)cc1 | -49.3% (active) | -43.9% (active) | 30.9% | -67.7% (active) | -52.6% (active) | -41.3% (active) | -73.6% (active) | -56.5% (active) | -100% (active) | -70.6% (active)
Cc1c(Cl)ccc2c(C(=O)Cl)cc(-c3ccccc3)nc12 | 98.8% | 90.8% | 103% | 85.4% | 98.2% | 93.5% | 95.1% | 92.9% | 97.1% | 111%
Nc1c(C(=O)O)[nH]c(=O)[nH]c1=O | 103% | 93.8% | 102% | 108% | 104% | 104% | 84.3% | 71.9% | 104% | 115%
CCN(CC)CCN1C(=O)c2c(c3c4ccccc4[nH]c3c3[nH]c4ccccc4c23)C1=O | 85.6% | 86.6% | 66.6% | 64.7% | 69% | 86.4% | 69.4% | 82.2% | 83.6% | 75.8%
COc1ccccc1N1CCN(CC(O)COc2c(Br)c(Br)c(Br)c3c2OC(C)(C)C3)CC1 (stereo not given) | 48.8% | 45% | 59.9% | 66.1% | 15.1% | -28.9% (active) | 55.1% | 45.5% | 6.05% (active) | 58.6%
CC1(C)N=C(N)N=C(N)N1c1ccc(OCC(=O)Nc2ccccc2)c(Cl)c1 | 24% | 99.7% | 40.2% | -3.64% (active) | 15.3% | 13.4% | -7.05% (active) | 11.2% | – | 82.9%
COc1cc2nc(C(=O)N3CCCCC3)cc(Nc3ccccc3)c2cc1OC | 96.7% | 107% | 96.1% | 96% | 102% | 73.3% | 65.7% | 98.1% | 95.3% | 116%
Nn1c(SCC(=O)Nc2cc(Cl)c(Cl)cc2Cl)nnc1-c1cc(F)c(Cl)cc1Cl | 103% | 138% | 105% | 91.3% | 110% | 75.8% | 90.9% | 106% | 98.4% | 106%
CO[C@H]1/C=C/C=C/C=C/C[C@H](OC(=O)[C@@H](C)NC(=O)C2CCCCC2)[C@H](C)[C@@H](O)/C(C)=C\CCC2=CC(=O)C=C(NC(=O)C1)C2=O | -14.1% (active) | -15% (active) | -2.45% (active) | -35.6% (active) | 1.23% (active) | -10.7% (active) | -29.9% (active) | -5.23% (active) | -5.57% (active) | -26.6% (active)
Cn1cnc([N+](=O)[O-])c1N1c2ccncc2Sc2ccncc21 | 91.2% | 82.1% | 110% | 93.3% | 106% | 77.1% | 72.5% | 104% | 110% | 89.6%
Cc1[nH]n(C(=O)c2ccncc2)c(=O)c1N=Nc1ccc(S(=O)(=O)Nc2ccncn2)cc1 | 100% | 90% | 115% | 76.6% | 115% | 54.7% | 102% | 18.9% | – | 127%
CSc1nc(N)nc2c1ncn2C | 95.8% | 102% | 104% | 84.6% | 104% | 64.5% | 78% | 84.5% | 90% | 94.5%
COC1=C(OC)C(=O)C=CC1=O | 111% | 107% | 101% | 117% | 118% | 110% | 63.7% | 109% | 103% | 99.8%
Nc1ncnc2c1ncn2C1OC(COC(c2ccccc2)(c2ccccc2)c2ccccc2)C(O)C1O (stereo not given) | 89.8% | 92.1% | 96.5% | 95.2% | 25.9% | 86.6% | 97.4% | 94.3% | 99.1% | 99.4%
CCOC(=O)C(C)(CSSCC(C)(NC(=O)c1ccc2ccccc2c1)C(=O)OCC)NC(=O)c1ccc2ccccc2c1 (stereo not given) | 98.3% | 97.9% | 96.7% | 105% | 102% | 105% | 92.9% | 26.4% | – | 121%
O=C(Nc1ccc(-n2ccc3c(NC(=O)c4ccccc4)nccc32)cc1)Nc1cccc(C(F)(F)F)c1 | 38.7% | 44.7% | 63.2% | 84.5% | 34.3% | 32.3% | 45.8% | 7.66% (active) | 88.1% | 64.7%
O=C(CSc1nnc(-c2ccc(Cl)cc2)o1)Nc1ccc(C(=O)/C=C/c2ccccc2)cc1 | 93.3% | 107% | 90.5% | 107% | 97.7% | – | 86.7% | 96% | 97.8% | 116%
Nc1ncc(-c2ccc3ncnc(Nc4ccc(F)c(Cl)c4)c3c2)cn1 | 56.2% | 55.5% | 33% | 57.5% | 11.9% | – | 42.9% | 34.6% | 6.18% (active) | 32.3%
CC(C(=O)O)N1C(N)=NNC1c1ccccc1O (stereo not given) | 86.3% | 84.6% | 82.3% | 81.5% | 84.7% | – | 74.8% | 83.3% | 104% | 103%
Nc1nccc2c1ccn2-c1cccc(NC(=O)c2ccc(N3CCOCC3)c(C(F)(F)F)c2)c1 | 16.4% | 35.8% | 35.3% | 24.1% | 1.28% (active) | – | -43% (active) | 10.8% | -38.9% (active) | -38.6% (active)
O=C(NCCNc1nccc(-c2c(-c3cccc(O)c3)nc3sccn23)n1)c1ccccc1O | 57.4% | 80.5% | 72.3% | 114% | 57% | – | 29% | 43.3% | 64.6% | 66.5%
Cc1cn(C2CC(N=[N+]=[N-])C(COP(=O)(O)OP(=O)(O)OP(=O)(O)O)O2)c(=O)[nH]c1=O (stereo not given) | 94.7% | 115% | 102% | 94.1% | 82.4% | – | 92.9% | 146% | 95.2% | 119%
COc1cc(Br)c(-c2nc(-c3ccccc3)c(-c3ccccc3)n2Cc2ccccc2)cc1OC | 46.8% | 70.4% | 75.1% | 91.8% | 48.9% | – | 39.6% | 37% | 67.9% | 30.2%
